# Assay results published in PubChem BioAssay (NCI).
# About 83,000 compounds went through this panel and 20% of them were active in at least one assay; those are over-represented in the sample as a whole.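 Compound tested at a single concentration for 48 hours in 96-well plates; a percent growth value below 10 was scored as active.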 Values without a mark were called inactive. Calls of active or inactive are those of the source.
# Test system: SR leukemia
# Test: NCI-60 one-dose screen, 48 h (100 = growth as untreated, 0 = no growth, -100 = all killed)
# Settings: 10 µM unless noted
row,SMILES,growth
1,Nc1nc(SCc2cccc([N+](=O)[O-])c2)c2[nH]cnc2n1,95.6%
2,N/C(=N\c1nc2ccccc2[nH]1)NC(=O)Cc1cccc2ccccc12,115%
3,O=C1NC(=O)c2cc([N+](=O)[O-])cc3cccc1c23,114%
4,COc1ccc(C2CC(c3cc(OC)c(OC)c(OC)c3)=NN2C(C)=O)cc1OCC(=O)Nc1nc2ccc(C(F)(F)F)cc2s1 (configuration not stated),63.4%
5,O=C(N/N=C/c1ccc([N+](=O)[O-])cc1)c1ccc(Br)o1,106%
6,O=C(NCc1ccccc1)C(Cl)Cl,95.1%
7,COc1cc2c(c(OC)c1OC)-c1ccc(NNC(N)=S)c(=O)cc1[C@@H](NC(C)=O)CC2,13.2%
8,CC(C)OC(=O)Nc1cc(F)c(F)cc1F,102%
9,Nc1cc(C(=O)O)[nH]c(=S)n1,94.2%
10,COc1ccc(OC)c(NC=O)c1,83.3%
11,ClC1=C(Cl)C(Cl)=C(Cl)C1=Cc1ccccc1,4.43% (active)
12,O=C(O)c1cc([N+](=O)[O-])ccc1Br,112%
13,COC(=O)c1cc2c(=O)[nH]cc3c2c(n1)CCC3,113%
14,CCN=C1C=CC(=C(c2ccc(N(CC)CC)cc2)c2ccc(N(CC)CC)cc2)c2ccccc21,-7.85% (active)
15,O=c1[nH]c(CN2CCN(c3cccc(Cl)c3)CC2)nc2cc(Cl)ccc12,89.7%
16,c1ccc2c(c1)CN(CCCN1CCOCC1)C2,97.8%
17,Nc1cc(NN=C(c2ccc(O)cc2)c2ccc(O)cc2)c([N+](=O)[O-])cc1[N+](=O)[O-],39.2%
